The list is not random: actives were taken first. Their share in the collection is about 5.7%.
D3 ag: D3 dopamine receptor (human) agonism. P35462. D3R DiscoveRx beta-arrestin cells, luminescence, 90 min. max activation, %. 0.58% of 410,000 active. AID 652048; in the data active = max activation above about 30%
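Cells at 1500/well, incubated overnight, then treated with pinned compounds (dopamine as control) for 90 min at 37 degrees C. DiscoveRx reagent added for 30 - 60 minutes at room temperature; luminescence read.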
ClpP mod: qHTS Assay for Activators of ClpP | ATP-dependent Clp protease proteolytic subunit (Bacillus subtilis (strain 168)), P80244 | purified B. subtilis ClpP, FRET peptide cleavage, 20 min | Potency, µM (titrated, usually from 57.5 µM) | 1.9% of 340,000 active | AID 651965, 2013; active = well fitted falling curve with a large enough effect; inconclusive = small, poorly fitted or top-dose-only effect; inactive = no such curve, though single readings can be large or run the other way; also: the source files actives as falling curves though it sought activators and does not explain the sign; nearly all actives have a fitted effect of over 65% in size
Target sequence (P80244 whole entry, looked up): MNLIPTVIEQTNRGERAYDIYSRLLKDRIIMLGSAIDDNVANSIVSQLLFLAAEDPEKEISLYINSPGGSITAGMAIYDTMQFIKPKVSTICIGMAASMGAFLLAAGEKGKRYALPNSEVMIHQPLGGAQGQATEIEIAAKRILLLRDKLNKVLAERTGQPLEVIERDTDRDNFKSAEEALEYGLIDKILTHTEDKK
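ClpP 10 microg/mL final, pH 8 Tris/KCl buffer with BSA, glycerol, Tween-20; compound pinned in; FRET-FV substrate; RT 20 min; Ex320/Em430; ΔFRET vs ADEP 5.8 microM, DMSO, no enzyme.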
GLP1R inv ag: acts as inverse agonist at human GLP-1 receptor; Potency, µM (series often up to 38.3 µM), hits mostly inhibitors; 1.6% of 410,000 active; P43220; HEK293 GLP-1R CRE-luciferase, luminescence, 24 h; GLP-1R form is constitutively active; also: nearly all actives have a fitted effect of over 55% in size
Target sequence (P43220 whole entry, looked up): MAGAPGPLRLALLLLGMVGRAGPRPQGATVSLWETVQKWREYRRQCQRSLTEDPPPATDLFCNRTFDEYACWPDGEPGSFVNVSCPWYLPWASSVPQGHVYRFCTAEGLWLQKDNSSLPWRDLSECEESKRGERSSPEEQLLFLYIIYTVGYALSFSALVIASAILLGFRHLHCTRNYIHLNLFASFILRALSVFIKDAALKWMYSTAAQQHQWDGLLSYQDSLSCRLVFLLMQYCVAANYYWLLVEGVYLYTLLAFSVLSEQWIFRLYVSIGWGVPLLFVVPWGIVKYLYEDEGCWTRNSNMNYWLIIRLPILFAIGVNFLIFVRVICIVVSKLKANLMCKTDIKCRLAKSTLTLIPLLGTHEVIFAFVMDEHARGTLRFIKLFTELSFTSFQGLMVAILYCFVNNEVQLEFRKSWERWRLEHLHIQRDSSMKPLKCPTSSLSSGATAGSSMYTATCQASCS
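HEK293 cells stably co-expressing a cAMP-responsive luciferase reporter and constitutively active GLP-1R were seeded, incubated 12 h, then exposed to compounds for 24 h at 37 C. Luminescence was read 12 min after detection reagent; inverse agonists lower signal.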
GLP-1R agonist: GLP-1 receptor (human) agonism; P43220; HEK293 GLP-1R CRE-luciferase, luminescence, 4-6 h; cells express a hypersensitive GLP-1R form; Potency, µM (top dose mostly 45.6 µM), actives largely listed as activators; 0.007% of 380,000 active; AID 624172
GLP1R cytotox: cytotoxicity in counter-screen for GLP-1R inverse agonists | 0.13% of 410,000 active | Potency, µM (highest dose often 38.3 µM), actives largely listed as inhibitors | HEK293 cAMP-luciferase reporter cells, luminescence, 24 h;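 also: loss of luciferase light is scored as toxicity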
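Quantitative HTS format, 1536 wells, 200 cells/uL seeded. Compounds: 23 nL, 24 h, 37 °C. Detection: luciferase reagent, luminescence at 12 min RT; decreased signal taken as cytotoxic.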
D3 antag: antagonists of human D3 dopamine receptor; P35462; D3R cells, DiscoveRx beta-arrestin luminescence, antagonist mode; stronger effect = lower value; max response, negative = inhibition, %; 2.5% of 360,000 active; AID 652054; in the data active = max response below about -50%; inconclusive = no clear call, values can overlap the other calls
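Cells expressing the human receptor were seeded at 1500 cells/well, incubated overnight at 37 degrees C in 5% CO2, then exposed to library compounds with dopamine controls for 90 minutes at 37 degrees C before luminescent detection.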
A number is an active result; i = inactive; ? = inconclusive; nt = no result shown. Unless noted, calls follow the shape of the dose curve; as a rule, active = well fitted curve in the direction sought with a large enough effect; inconclusive = small, poorly fitted or top-dose-only effect, or another doubt; inactive = no such curve, though single readings can be large; an effect the other way counts as inactive or inconclusive.

SMILES | D3 ag | ClpP mod | GLP1R inv ag | GLP-1R agonist | GLP1R cytotox | D3 antag
Cc1cc(Nc2ccc(C)c(C)c2)n2cnnc2n1 | i | i | i | nt | i | nt
CCCc1ccc(OC(=O)c2sc3ncn(Cc4cccc(F)c4)c(=O)c3c2C)cc1 | i | i | i | nt | i | nt
CCCCCCOc1ccc(/C(C)=N/NC2=NCCN2)cc1[N+](=O)[O-] | i | i | ? | i | ? | i
Cc1cccc(N2CCN(C(=O)c3ccc(CS(=O)c4cccc(Cl)c4)o3)CC2)c1C (stereo not given) | i | i | 1µM | nt | ? | nt
COc1ccc(/C=C\C(=O)NCC(=O)N/N=C/c2ccc(O)cc2O)cc1 | i | i | ? | i | i | i
OCCN1c2ccccc2CCc2ccccc21 | i | i | ? | i | i | i
CSc1nc2ncc3c(n2n1)CC1c2ccccc2CCN1C3=O (stereo not given) | i | 28µM | i | i | i | i
O=C(NCc1ccccc1Br)c1cccs1 | i | i | i | i | i | i
Cc1cc(N)ccc1-n1c(C)ccc1C | i | 31.6µM | i | i | i | i
Cc1cc(C(=O)NNC(=O)CCCOc2ccccc2)c(C)o1 | i | nt | i | i | i | i
COc1ccc(-n2c(=O)c3ccccc3n(CC(=O)Nc3cccc(OC)c3)c2=O)cc1 | i | i | i | i | i | i
Cc1cccc(C(=O)N(Cc2ccco2)Cc2ccccc2F)c1 | i | i | ? | nt | i | nt
O=c1oc2ccccc2c(Nc2cccc(O)c2)c1[N+](=O)[O-] | i | i | i | i | i | -81
CNC(=S)N(Cc1cccs1)Cc1cc2ccc(OC)cc2[nH]c1=O | i | i | i | i | i | i
CNCc1ccccc1Sc1cccc(O)c1 | i | i | ? | i | i | i
COc1cc(CNCCO)ccc1OCCc1ccccc1 | i | nt | 1µM | i | i | i
C(=NN1CCCCCC1)c1ccccc1 | i | i | i | i | i | i
C=CCNc1nc(N2CCCC2)nc2ccccc12 | i | 32µM | ? | i | i | i
CCOc1ccccc1C(=O)N[C@H](C(=O)Nc1nc2c(s1)CCCC2)C(C)C | i | nt | 10µM | i | ? | -74
CCn1ncc(Br)c1C(=O)Nc1ccn(C23CC4CC(CC(C4)C2)C3)n1 | i | i | 7.9µM | i | i | i
CCCn1c(-c2cc(OC)c(OC)c(OC)c2)nc2c1c(=O)[nH]c(=O)n2Cc1ccccc1 | i | nt | i | i | i | i
COc1ccccc1N1CC(O)=C(c2nc3ccccc3c(=O)[nH]2)C1=N | i | 32µM | i | i | i | i
CC(=O)Nc1nc(C)nc(-c2ccccc2OC(C)=O)n1 | 31 | i | i | i | i | i
COc1ccc(-c2[nH][nH]c(=O)c2NC(=O)c2ccc(C)cc2)cc1 | i | i | i | i | i | -84.5
CCOc1ccc(-n2c(C)nc3cc(C(=O)NCCCN4CCOCC4)ccc32)cc1 | i | 31.6µM | i | i | i | i
SMILES | D3 ag | ClpP mod | GLP1R inv ag | GLP-1R agonist | GLP1R cytotox | D3 antag
CCCOC(=O)c1c(NC(=O)c2nc3ncccn3n2)sc(C(=O)OCC)c1C | i | i | i | nt | i | nt
CCN(CC)c1cc(Cl)nc(N)n1 | i | i | i | i | i | i
CCc1ccc2[nH]cc(S(=O)(=O)c3ccc(C(C)C)cc3)c(=O)c2c1 | i | i | i | nt | i | nt
CC1=NN(c2ccc([N+](=O)[O-])cc2)C(=O)/C1=C\N(C)C | i | i | i | i | i | -57.4
CCCC1NC(=O)c2cccnc2-n2c1nc1ccc(OC)cc1c2=O (stereo not given) | i | i | i | i | i | i
CSc1ccc2c(c1)C(N1CCN(C)CC1)Cc1ccccc1S2 (stereo not given) | i | i | ? | i | ? | -84
COc1cc(C(=O)Nc2ccc(Oc3ncnc4sc(-c5ccccc5)cc34)cc2)cc(OC)c1OC | i | i | i | i | i | i
O=C(Nc1ccc2oc(-c3cccc4ccccc34)nc2c1)c1ncn[nH]1 | i | 31.6µM | i | i | i | i
CN(Cc1ccccc1)C(=O)COC(=O)c1cc(-c2ccc(Cl)s2)nc2ccccc12 | i | 11µM | ? | i | i | i
COc1cccc(NC(=O)c2cccc(S(=O)(=O)N3CCN(Cc4ccccc4)CC3)c2)c1 | i | nt | 6.3µM | i | i | i
COC/C=C/C1=CC2=CC(=O)C(C)(OC(=O)c3cnc4ccccc4n3)C(=O)C2=CN1Cc1ccccc1 (stereo not given) | i | i | i | i | i | -65
C=CCn1c(=N)n(CC(=O)OCC)c2ccccc21 | i | 25.1µM | i | i | i | i
O=C(CC1SC(=Nc2ccc(OC(F)F)cc2)N(CCN2CCOCC2)C1=O)Nc1ccccc1 (stereo not given) | i | i | 10µM | i | i | i
COc1ccccc1C(CNC(=O)CNC(=O)c1cccc(Cl)c1)N1CCCC1 (stereo not given) | i | nt | i | i | i | i
Nc1ccc(C(=O)OCC(=O)Nc2ccc([N+](=O)[O-])cc2C(F)(F)F)cc1 | i | 22.4µM | i | i | i | i
CCOC(=O)Cn1c(=S)[nH]c2c(oc3ccc(Cl)cc32)c1=O | i | i | i | i | i | -68
Cc1ccc(N(CC(O)Cn2c3ccccc3c3ccccc32)S(C)(=O)=O)cc1 (stereo not given) | i | i | ? | i | i | i
c1ccc(COc2cccc(CN3CCN(c4ccccn4)CC3)c2)cc1 | 39.2 | i | i | i | i | i
CO/N=C(\C(=O)N[C@@H]1C(=O)N2C(C(=O)O)=C(CSc3nc(C)c(CC(=O)O)s3)CS[C@H]12)c1csc(N)n1 | i | nt | nt | nt | nt | nt
CCOc1cc(/C=C(\C#N)C(=O)Nc2ccc(C)cc2)ccc1OCc1cc(=O)n2nc(CC)sc2n1 | 48.0 | i | i | i | i | nt
O=C(NC(NC(=S)Nc1ccccc1C(=O)O)C(Cl)(Cl)Cl)c1ccco1 (stereo not given) | i | 28µM | i | i | i | ?
CCOc1ccc(CNCCCSc2nnnn2C)cc1OC | i | i | i | nt | i | nt
O=C(CN1C(=O)COc2ccccc21)NCCC1=CCCCC1 | i | i | i | i | i | i
O=C1Nc2ccc([N+](=O)[O-])cc2OC1CCN1CCN(c2ccccc2)CC1 (stereo not given) | i | nt | 11µM | i | i | -51

Screens from PubChem.
